Shown are actives, neighbours in structure and some others; about 0.4% of the full set was active somewhere.
EPAC1 antagonist: antagonists of human EPAC1. EPAC1 GEF assay, Rap1b-BODIPY-GDP exchange fluorescence. 0.14% of 360,000 active. Potency, µM (titrated, usually from 115 µM), without a hit: at the top dose activity change, negative = inhibition, most hits filed as inhibitors. O95398. AID 720709;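 note: potency is the fitted concentration of half-maximal effect; plate controls were vehicle for no effect and positive control for full effect; nearly all actives have a fitted effect of over 50% in size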
TRPML1 inh: human mucolipin-1 channel inhibition | Q9GZU1 | 0.02% of 390,000 active | TRPML1-inducible cells, Ca2+ dye fluorescence, FDSS; stronger effect = lower value; inhibition of EC80 agonist-evoked calcium signal | activity change, negative = inhibition, % (test concentration not listed); in the data active = activity change below about -50%; inconclusive = between about -30% and that limit;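 note: stimulus is agonist 54-4 at its EC80 concentration; % is set by controls: 0 for no effect and ±100 for the full control effect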
Target sequence (Q9GZU1 whole entry, looked up): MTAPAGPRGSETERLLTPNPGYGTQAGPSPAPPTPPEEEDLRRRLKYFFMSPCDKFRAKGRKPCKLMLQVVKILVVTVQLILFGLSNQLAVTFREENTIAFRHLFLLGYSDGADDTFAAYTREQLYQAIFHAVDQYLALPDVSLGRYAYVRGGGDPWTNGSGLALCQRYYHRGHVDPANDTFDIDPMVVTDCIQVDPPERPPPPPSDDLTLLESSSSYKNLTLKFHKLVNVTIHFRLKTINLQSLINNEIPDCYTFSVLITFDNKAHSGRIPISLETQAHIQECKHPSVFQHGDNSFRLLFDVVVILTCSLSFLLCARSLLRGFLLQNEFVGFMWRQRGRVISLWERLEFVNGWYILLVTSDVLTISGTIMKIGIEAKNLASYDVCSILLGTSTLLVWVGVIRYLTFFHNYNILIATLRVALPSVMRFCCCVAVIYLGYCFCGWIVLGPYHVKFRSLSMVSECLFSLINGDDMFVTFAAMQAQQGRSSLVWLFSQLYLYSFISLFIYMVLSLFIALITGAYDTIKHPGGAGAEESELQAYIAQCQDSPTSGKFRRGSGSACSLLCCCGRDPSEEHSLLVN
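Tet-induced TRPML1-DL cells loaded with Ca8 no-wash calcium dye were read kinetically on FDSS. Compound addition was followed by EC80 agonist 54-4 (4 uM final); inhibition was read over 110 s.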
EPAC2 ag: EPAC2 (human) agonism; Q8WZA2; EPAC2 activation, biochemical qHTS; response scale: 100% = 6.5 mM cAMP response; Potency, µM (top dose mostly 154 µM), for inactives: top-dose activation, actives largely listed as activators; 0.079% of 360,000 active; AID 720711; note: potency is the fitted concentration of half-maximal effect; nearly all actives have a fitted effect of over 50% in size
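Guanine nucleotide exchange by EPAC2 is measured as reduced fluorescence of BODIPY-GDP once it is released from 250 nM Rap1B. Plates are read kinetically for 30 min at room temperature; results are scaled to 6.5 mM cAMP.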
EPAC2 antagonist: antagonists of human EPAC2; Q8WZA2; EPAC2 GEF exchange of Rap1B-BODIPY-GDP, fluorescence; Potency, µM (doses to about 114 µM), for the others: at the highest dose activity, negative = inhibition, most hits filed as inhibitors; 0.18% of 360,000 active; AID 720708; note: potency is the fitted concentration of half-maximal effect; % is set by controls: 0 for no effect and ±100 for the full control effect; nearly all actives have a fitted effect of over 45% in size
TRPML1 ag: agonists of human TRPML1 channel; activation, % (concentration not given with the values); 0.12% of 410,000 active; TRPML1-expressing cells, Ca2+ dye fluorescence, FDSS; in the data active = activation above about 50%; inconclusive = mostly about 30% to 49%; note: 0% is about no effect
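Agonist activity was taken from a 110 s kinetic Ca2+ dye read on the FDSS after pinning compounds onto TRPML1-DL cells. The cells were seeded at 1,500/well with Tet inducer, incubated about 16 h, then dye-loaded at room temperature.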
EPAC1 ag: agonists of human EPAC1; Potency, µM (doses to about 154 µM), without a hit: at the top dose activation, usual class: activators; 0.073% of 360,000 active; EPAC1 agonist qHTS, biochemical assay; response scale: 100% = response to 6.5 mM cAMP; O95398; AID 720707; note: potency is the fitted concentration of half-maximal effect; nearly all actives have a fitted effect of over 60% in size
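Compounds were pinned as a concentration titration into mixtures of EPAC1 (100 nM), BODIPY-GDP-loaded Rap1B (250 nM) and GDP (50 uM). After 5 min at room temperature, fluorescence was followed for 30 min; activity was scaled to 6.5 mM cAMP.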
* = called active by the depositor; ? = inconclusive; . = not tested or not shown; [ ] = remark or other dose. Unless noted, calls come from the whole dose curve; as a rule, active = well fitted curve in the direction sought with a large enough effect; inconclusive = small, poorly fitted or top-dose-only effect, or another doubt; inactive = no such curve, though single readings can be large; an effect the other way counts as inactive or inconclusive.

SMILES | EPAC1 antagonist | TRPML1 inh | EPAC2 ag | EPAC2 antagonist | TRPML1 ag | EPAC1 ag
COCc1nnc(NC(=O)C2CCN(C(=O)c3ccccc3)CC2)s1 | . | . | . | . | 0 | .
CC(C)=CCC/C(C)=C/CC/C(C)=C/CCC1(C)CCc2cc(O)ccc2O1 (configuration not stated) | . | . | . | . | 0 | .
COc1cc2nc(N3CCCN(C)CC3)nc(NC3CCN(C)CC3)c2cc1OC | . | . | . | . | 2 | .
CCOc1ccc(S(=O)(=O)Nc2cc3c(C(=O)OC)c(COC)oc3c3ccccc23)cc1 | . | -16 | . | . | -1 | .
CCC[N+](C)(C)c1ccc(/C=C/c2ccnc3ccccc23)cc1 | . | . | . | . | 0 | .
CCCN1C(=O)/C(=C/c2c(NCCCOCC)nc3c(C)cccn3c2=O)SC1=S | 12% | 18 | 8% | -3% | 10 | 9%
COc1ccccc1/C=C1\SC(=S)N(NS(=O)(=O)c2ccc(C)cc2)C1=O | 79µM* | -14 | 8% | ? | 2 | -4%
Cc1ccc(S(=O)(=O)/N=C2/NC(=O)/C(=C/c3cc([N+](=O)[O-])ccc3O)S2)cc1 | ? | 1 | 6% | -25% | 67* | 3%
CN(C)C1CCC(CC2CCc3ccccc32)CC1 (configuration not stated) | . | . | . | . | -1 | .
O=C1C=C(N(CCO)Cc2ccccc2)c2ccccc2C1=O | 45µM* | 18 | 24% | ? | -1 | 9%
Oc1c(C(Nc2ccccn2)c2ccccc2)ccc2cccnc12 (configuration not stated) | . | . | . | . | 0 | .
CN(C)c1ccc(/C=C/c2ccnc3ccccc23)cc1N | . | . | . | . | 0 | .
O=C1N=c2ccccc2=C1c1sc(Nc2ccc(O)cc2)nc1O | 45µM* | 6 | 1% | -27% | 0 | -4%
Fc1ccc(-[n+]2nc(Nc3ccccc3)sc2-c2c3ccccc3cc3ccccc23)cc1 | -26% | 40 | 11% | -6% | 1 | -18%
Cc1ccc2[nH]cc(/C=C/c3cc[n+](C)cc3)c2c1 | 72% | 28 | ? | 65% | 4 | 100µM*
CCn1c(C(=O)N2CCCC(C(=O)N3CCN(c4cc(C)ccc4C)CC3)C2)cc2sccc21 (configuration not stated) | . | -11 | . | . | 65* | .
CCOc1cc(CNC(=O)C2CCN(c3nc4ccccc4[nH]3)CC2)cc(OCC)c1OCC | . | -11 | . | . | 0 | .
Cc1ccc(C(=O)NNC(=S)NC(=O)c2ccccc2)cc1 | 3% | -12 | 6% | -7% | 0 | 7%
N#Cc1c(SCC(=O)Nc2nncs2)sc2c(O)cc(=O)[nH]c12 | 89µM* | -6 | 7% | 1% | 0 | -9%
O=C1NC(=S)S/C1=C\c1coc2ccccc2c1=O | -20% | 49 | 3% | -20%[57.1 µM] | 0 | -17%
C/C(=N\NC(=O)c1cc2ccccc2cc1O)c1ccccn1 | ? | 1 | 10% | 14% | 0 | -22%
CC(=O)N1CCc2c(sc(NC(=O)CSc3ccccc3)c2-c2nc3ccccc3s2)C1 | . | 36 | . | . | 3 | .
COCCCN1C(=O)C(CC(=O)NCc2cccs2)CC(C(=O)N(C)C)=C1C (configuration not stated) | 3% | -7 | 9% | 6% | 0 | 13%
CN1CCN(CCCN2c3ccccc3Sc3ccc(Cl)cc32)CC1 | -28% | 11 | 1% | 13µM* | 3 | -9%
Nc1c(S(=O)(=O)O)cc(Nc2ccc(Nc3nc(Cl)nc(Nc4ccc(S(=O)(=O)O)cc4)n3)c(S(=O)(=O)O)c2)c2c1C(=O)c1ccccc1C2=O | . | . | . | . | -1 | .
SMILES | EPAC1 antagonist | TRPML1 inh | EPAC2 ag | EPAC2 antagonist | TRPML1 ag | EPAC1 ag
CCCCCCC[n+]1ccc(/C=C/c2c[nH]c3ccccc23)cc1 | . | . | . | . | 63* | .
Cc1ccc(SCC(=O)OCC(=O)N(C)CC(=O)Nc2ccc(F)cc2)cc1C | -26% | -4 | 4% | -10% | 0 | 126µM*
Cc1ccc(Cl)cc1N1CCN(C(=O)c2cnn(C(C)(C)C)c2C2CCN(C(=O)OC(C)(C)C)CC2)CC1 | . | -5 | . | . | 3 | .
CCN1CCc2c(sc(NC(=O)c3ccc(S(=O)(=O)N(C)c4ccccc4)cc3)c2C(=O)NC)C1 | 7% | 0 | 100µM* | 18% | 61* | 8%
CSc1cccc(N2CC(C(=O)Nc3cccc(S(=O)(=O)N4CCCC4)c3)CC2=O)c1 (configuration not stated) | -5% | 1 | 9% | 5% | 1 | 50µM*
CCc1ccc2oc(C(=O)NCCc3ccc(OC)c(OC)c3)cc(=O)c2c1 | . | -3 | . | . | -1 | .
CC(C)(C)OC(=O)N1CCC(c2c(C(=O)N3CCC(c4ccccc4)C3)cnn2-c2ccc(Cl)cc2)CC1 (configuration not stated) | . | 12 | . | . | 28 | .
Cc1ccc(C(=O)NNC(=S)NC(=O)c2ccc(Cl)cc2Cl)cc1 | -15% | 4 | 7% | -5% | 72* | 8%
COc1ccc(OC)c(/C=C/c2cc3ccccc3cn2)c1 | . | . | . | . | -1 | .
O=C(N/N=C/c1ccc(-c2ccc(Cl)c(C(=O)O)c2)o1)c1cc2c(ccc3ccccc32)o1 | 40µM* | . | 28% | 17% | . | 11%
CC[N+](C)(C)c1ccc(/C=C/c2ccncc2)cc1 | . | . | . | . | 7 | .
CC(C)Cn1cc(NC(=O)N2CCN(c3ccc(F)cc3)CC2)c2ccccc2c1=O | . | -12 | . | . | 1 | .
Cc1ccc(N2CCN(C(=O)c3cnn(-c4ccc(F)cc4F)c3C3CCN(C(=O)OC(C)(C)C)CC3)CC2)c(C)c1 | . | -10 | . | . | 58* | .
O=C1NC(=S)SC1=Cc1cc(Br)ccc1O | 56µM* | 1 | 10% | 79µM* | 6 | -12%
Cc1cc(-c2ccccc2C(=O)O)on1 | 7% | 6 | 4% | 1% | 0 | 4%
O=C1NC(=Nc2ccccc2Cl)S/C1=C\c1cc([N+](=O)[O-])ccc1O | 79µM* | -20 | -10% | 18µM* | 9 | -21%
COc1cccc(-c2ccc(C#N)c(OC(=O)c3ccc(Cl)cc3)n2)c1 | 11% | -22 | 6.3µM* | 10% | -1 | 4%
Cc1ccc(C)c(S(=O)(=O)Nc2ccc(C(=O)NCC(c3ccco3)N(C)C)cc2)c1 (configuration not stated) | -11% | 20 | -6% | 7% | 0 | 112µM*
CN(CC(=O)Nc1ccc(F)cc1)C(=O)CSc1ccc2c(c1)OCCO2 | 11% | -5 | 3% | -2% | 0 | 14%
Cc1cccc(S(=O)(=O)NC(=O)C2(C)CCN2C(=O)Cc2cc(F)ccc2F)c1 (configuration not stated) | 100µM* | . | 8% | -11% | 0 | -11%
CCOC(=O)c1c2c(n(-c3ccc(OC)cc3)c1C)C(=O)C(=O)c1ccccc1-2 | 56µM* | 17 | 22% | ? | 1 | 8%

Assay outcomes as filed in PubChem BioAssay.
